This is an account of results in PubChem BioAssay AID504423 (Broad Institute, 2011).

“And” between values parts separate entries of the source, which are not always exact repeats. Equal values may be shown once. In all, about 340,000 compounds went through this assay and about 260 (0.076%) were called active. This is one part of a sample in which actives are shown more often than they occur. Unmarked numbers belong to inactive results.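 Rule for the calls: active = highest replicate inhibition at or above 60% at 9 µM, even if other replicates fall short; inactive = all replicates below 60% inhibition.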

For this assay, the system named is Kaposi's sarcoma herpesvirus LANA C-terminal domain (residues 932-1162) DNA binding. Kind of assay: blockers of LANA C-terminal domain DNA interaction – biochemical, fluorescence polarization, FAM-LBS DNA, MBP-C-LANA, single point, primary screen (AID 504423).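 Note: 0% = neutral control wells and 100% = 4 µM acridine orange control.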 To be noted: at 9 µM, active compounds read high. (Polarisation of emitted light reports the rotation of a fluorescent probe.)
`Cc1ccc2c(=O)oc(N(C)C)nc2c1`: the inhibition was 0.463%.

On to `CC(Oc1cccc(Cl)c1)C(=O)NC1CC(C)(C)NC(C)(C)C1` (configuration not stated), for which the inhibition is -1.58%.

In the case of `C=CCNc1nc(Nc2ccc(Cl)cc2)nc(OC)n1`, the inhibition is -0.456%.

Turning to `O=C(CN(c1ccc2c(c1)OCCO2)S(=O)(=O)c1ccccc1)Nc1ccc2c(c1)OCO2`, the inhibition was -0.247%.

In the case of `CC(=O)Nc1ccc(SCC(=O)Nc2ccccc2Oc2ccccc2)cc1`, the inhibition is 1.36%.

As to `Cc1c(C=O)n(C)n(-c2ccccc2)c1=O`, the inhibition is 0.314%.

As to `CC(C(=O)N(C)CC(=O)Nc1ccccc1C(F)(F)F)N1C(=O)c2ccccc2C1=O` (configuration not stated), the inhibition was 1.14%.

Regarding `CCCn1c(N)c(C(=O)CSc2nnc(-c3cccnc3)n2-c2ccc(C)cc2C)c(=O)[nH]c1=O`, the inhibition is 0.224%.

For the molecule `O=c1ccc2c(-c3ccccc3S(=O)(=O)O)c3ccc(O)c(O)c3oc-2c1O`, the inhibition was 101% (active).

Consider `Cc1ccc(N2CCN(C(=O)c3cccs3)CC2)c(C)c1`, for which the inhibition is 0.336%.

As to `COc1ccc(-c2c(C)nn3c(N4CCC(C(=O)N5CCCCC5)CC4)cc(C)nc23)cc1OC`, the inhibition was -1.26%.

Consider `Cc1ccc(CNC(=O)C(=O)c2cn(CC(=O)N3CCCC3)c3ccccc23)cc1`, for which the inhibition was 2.35%.

Take `O=C(CN1CCSCC1)N/N=C/c1ccc(F)cc1F`: the inhibition was -0.674%.

Take `CC(C)CCNC(=O)CC1C(=O)N(Cc2ccccc2)C(C)c2nc3ccccc3n21` (configuration not stated): the inhibition is 0.0911%.

With `CCN(CC(=O)NC1CCS(=O)(=O)C1)S(=O)(=O)c1ccccc1` (configuration not stated), the inhibition was -1.52%.

`O=C(CNCc1ccc(Cl)cc1)Nc1cccc(C(=O)O)c1`: the inhibition is 0.621%.

For `OCCC1CN(Cc2ccc3nsnc3c2)CCN1C1CCCC1` (configuration not stated), the inhibition is -1.26%.

For `CCCCn1nc(C(=O)Nc2ccc(S(=O)(=O)Nc3ncccn3)cc2)c2ccccc2c1=O`, the inhibition is 4.67%.

In the case of `COC(=O)c1cc(NC2c3ccccc3C(=O)N2c2ccc(Cl)cn2)cc(C(=O)OC)c1` (configuration not stated), the inhibition was -1.05%.

`NC(N)=NCCCc1cn(CC(=O)N2CCNCC2)nn1`: the inhibition was -0.256%.

For the molecule `CCCn1nc(C(=O)OCc2nc(N)nc(Nc3ccccc3C)n2)c2ccccc2c1=O`, the inhibition is -0.106%.

Consider `C[C@H](CO)N1C[C@H](C)[C@H](CN(C)C(=O)Nc2ccc(C(F)(F)F)cc2)Oc2c(NC(=O)c3ccncc3)cccc2C1=O`, for which the inhibition is -3.26%.

As to `O=C(Cn1c[n+](CC(=O)c2ccc([N+](=O)[O-])cc2)cn1)c1ccc([N+](=O)[O-])cc1`, the inhibition was -0.902% and -2.71%.

For the molecule `O=C(Nc1cc(-c2ccccc2)nn1-c1ccccc1F)c1ccc([N+](=O)[O-])cc1`, the inhibition is -1.47%.

`C=CCNC(=S)NNC(=O)c1ccc(Br)o1`: the inhibition was 0.832%.

Take `c1ccc(-n2cccc2)c(N2CCCCC2)c1`: the inhibition is 1.68%.

As for `COc1cccc(COC(=O)C2CCN(S(=O)(=O)c3ccc(Cl)cc3)CC2)c1OC`, the inhibition was 0.51%.

As for `COc1ccc(CNCCCO)cc1OC`, the inhibition is 0.662%.

Regarding `CCCN(CC(=O)Nc1ccc(OC)c(OC)c1)CC(=O)Nc1ccc(F)c(F)c1F`, the inhibition was 3.86%.

As to `Cc1nc2ccc(NC(=O)N3CCC(c4ccccc4)C3)cc2nc1C` (configuration not stated), the inhibition was -3.95%.

Consider `CCCCC(CC(C)O)c1n[nH]c(=S)n1-c1ccccc1` (configuration not stated), for which the inhibition was 0.671%.

For `COc1cc(OC)c(NS(=O)(=O)c2cn(C)cn2)cc1Cl`, the inhibition was 0.525%.

As to `O=C(NC(=S)N1CCCCC1c1cccnc1)c1ccccc1` (configuration not stated), the inhibition was 1.24%.

As for `COc1ccc(C2c3ccc(O)cc3Oc3ncn(CCCO)c(=N)c32)cc1OC` (configuration not stated), the inhibition was 90.6% (active).

Take `Cc1cc(C)c(NC(=O)CN2CCCCCC2)c(C)c1`: the inhibition was 1.26%.

Turning to `CCN(CC)C(=O)[C@H]1C[C@H](CC(=O)NCC23CC4CC(CC(C4)C2)C3)C(=O)N2CCc3c([nH]c4cc(CCC(=O)N(C)C)ccc34)[C@]12C`, the inhibition is -1.63%.

With `COc1ccccc1CNS(=O)(=O)c1cc(C(=O)NCc2ccccn2)c(Cl)cc1Cl`, the inhibition is 2.38%.

As to `O=c1[nH]nc(SCCS(=O)(=O)c2ccc(F)cc2)n1-c1ccccc1C(F)(F)F`, the inhibition is -0.936%.

With `COc1cccc(Cn2cnc3c([N+](=O)[O-])c(C)c(C)cc32)c1`, the inhibition is -1.77%.

Take `COC1=C/C(=C/c2c(N)n3nc(CC(=O)N4CCOCC4)sc3nc2=O)C=CC1=O`: the inhibition was 32.7%.

In the case of `Cc1cc(Br)ccc1SCC(=O)OCC(=O)NCc1ccc2c(c1)OCO2`, the inhibition is -1.13%.

For the molecule `COc1ccc(NC(=O)C(CC(C)C)NS(=O)(=O)c2ccc3c(c2)CCN3C(C)=O)cc1OC` (configuration not stated), the inhibition is 1.56%.

As for `COC(=O)[C@@H](NC(=O)NCc1cccc(OC)c1)C(C)C`, the inhibition was 1.36%.

Turning to `CCC(Cc1ccccc1)NC(=O)C1CCCCC1` (configuration not stated), the inhibition is 1.4%.

For the molecule `CC(=O)Oc1cc2c(C(=O)NCCN3CCOCC3)c(C)oc2c2ccccc12`, the inhibition is -0.716%.

Regarding `COc1ccccc1N1CCN(Cc2ccc(OC)c3ccccc23)CC1`, the inhibition was -3.69%.

For the molecule `O=C1OC(Cc2ccccc2)C(c2ccccc2)C1=O` (configuration not stated), the inhibition was 0.23%.

Consider `Cn1c(SCC(=O)N2CCCCC2)nc2c(c1=O)SCC2`, for which the inhibition was -1.34%.

`Cc1cc([N+](=O)[O-])nn1CC(=O)Nc1ccc(Cc2ccncc2)cc1`: the inhibition is 0.568%.

In the case of `CCCCN(CCCC)CCCNC(=O)CN1C(=O)COc2ccc(S(=O)(=O)N3CCC(C)CC3)cc21`, the inhibition is 0.15%.

Take `Cn1c(N2CCOCC2)c(C=O)c2ccccc21`: the inhibition was 0.207%.

Turning to `CC(C)(C)NC(=O)CN1CCC(NC(=O)C23CC4CC(CC(C4)C2)C3)CC1`, the inhibition is 0.793%.

Consider `N=C1c2ccccc2-c2ccccc21`, for which the inhibition is 1.95%.

On to `Cc1cc(/C=N/NC(N)=O)c(C)n1C1CCCCC1`, for which the inhibition was -1.79%.

For the molecule `Clc1ccc(-c2nnc(-c3ccccc3)nc2N2CCSCC2)cc1`, the inhibition was -0.189%.

`CCOc1cc(C(=O)OCC(=O)Nc2cccc(C)c2)ccc1OCC(=O)N1CCOCC1`: the inhibition is 0.789%.

Consider `Oc1c(Cl)cc(Cl)c(Cl)c1Cc1c(O)c(Cl)cc(Cl)c1Cl`, for which the inhibition was -0.191%.

For orientation: inhibition means the relative decrease from the control value, in per cent.
